# Measured values from PubChem BioAssay (NCATS).
# Records with an inconclusive call do not appear. Entries that show only a call come without a potency. Values without a mark were called inactive. The source made the active and inactive calls. Calls follow the shape of the dose curve; as a rule, active = well fitted curve in the direction sought with a large enough effect; inconclusive = small, poorly fitted or top-dose-only effect, or another doubt; inactive = no such curve, though single readings can be large; an effect the other way counts as inactive or inconclusive.
# Experiments:
# [1] = P-glycoprotein substrates identified in KB-3-1 adenocarcinoma cell line, qHTS therapeutic library screen (AID 1346986); details: KB-3-1 parental cells viability, CellTiter-Glo, 72 h; series mostly up to 44.5 µM; also: nearly all actives have a fitted effect of over 60% in size;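 also: potency is for cytotoxicity meaning loss of cell viability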
# How it was run: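 Dose-response cytotoxicity, KB-3-1 vs P-gp-high KB-8-5-11, no colchicine in assay medium. Read: CellTiter-Glo at 72 h.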
# [2] = P-glycoprotein substrates identified in KB-8-5-11 adenocarcinoma cell line, qHTS therapeutic library screen (AID 1346987); details: KB-8-5-11 (P-gp overexpressing) viability, CellTiter-Glo, 72 h; series mostly up to 44.5 µM; also: nearly all actives have a fitted effect of over 65% in size
# How it was run: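 Human cervical adenocarcinoma KB-8-5-11 cells, selected in colchicine to over-express P-gp and assayed without it, were exposed for 72 h to titrated compounds. An ATP-based luminescent viability signal gave AC50.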
# Potency is read from the fitted curve at half-maximal effect.
structure (smiles),measurement,setting,value
C=C1C(O)CC2C(C(=O)O)=COC(O[C@@H]3O[C@H](COC(=O)/C=C/c4ccc(O)cc4)[C@@H](O)[C@H](O)[C@H]3O)C12 (stereo not given in full),Potency,[1],inactive
same,Potency,[2],inactive
C/C(=C\CCC(C)CCO)C(=O)OC1(C)CCC2C(C(=O)O)=COC(OC3OC(CO)C(O)C(O)C3O)C21 (stereo not given),Potency,[1],inactive
same,Potency,[2],inactive
C[C@@H]1O[C@@H](O[C@H]2[C@H](O[C@H]3CC[C@@]4(C)C(CC[C@]5(C)C4CC=C4[C@@H]6CC(C)(C)CC[C@]6(C(=O)O[C@@H]6OC[C@H](O)[C@H](O)[C@H]6O[C@@H]6O[C@@H](C)[C@H](O[C@@H]7O[C@H](CO)[C@@H](O)[C@H](O)[C@H]7O)[C@H](O)[C@H]6O)[C@H](O)C[C@]45C)C3(C)C)O[C@H](CO)[C@@H](O[C@@H]3OC[C@@H](O)[C@H](O)[C@H]3O)[C@@H]2O)[C@H](O)[C@H](O)[C@H]1O (stereo not given in full),outcome,[1],inactive [at 9.29 µM]
same,outcome,[2],inactive [at 9.29 µM]
CC(C)C1=CC2C(CC[C@]2(C)O)[C@](C)(O)CC1 (stereo not given in full),Potency,[1],inactive
same,Potency,[2],inactive
C[C@H](CCC(=O)O)[C@H]1CC[C@H]2[C@@H]3C[C@H](O)[C@@H]4C[C@H](O)CC[C@]4(C)[C@H]3CC[C@]12C,Potency,[1],inactive
same,Potency,[2],inactive
CC1(C)CC[C@]2(C(=O)O[C@@H]3O[C@H](CO)[C@@H](O)[C@H](O)[C@H]3O)CC[C@]3(C)C(=CCC4[C@@]5(C)C[C@@H](O)[C@H](O)[C@](C)(C=O)C5CC[C@]43C)[C@@H]2[C@@H]1O (stereo not given in full),Potency,[1],inactive
same,Potency,[2],inactive
CC1=C(C)C(=O)OC(C(C)C2CCC3C4C5OC5C5(O)CC(OC6OC(CO)C(OC7OC(C)C(O)C(O)C7O)C(O)C6O)CC(O)C5(C)C4CCC23C)C1 (stereo not given),Potency,[1],inactive
same,Potency,[2],inactive
OC[C@H]1O[C@@H](Oc2cc(O)c3c(c2)O[C@@H](c2ccc(O)cc2)[C@H](O)C3)[C@H](O)[C@@H](O)[C@@H]1O,Potency,[1],inactive
same,Potency,[2],inactive
C=C(C)C1CCC2(C(=O)O[C@@H]3O[C@H](CO[C@@H]4O[C@H](CO)[C@@H](O)[C@H](O)[C@H]4O)[C@@H](O)[C@H](O[C@@H]4O[C@@H](C)[C@H](O)[C@@H](O)[C@H]4O)[C@H]3O)CCC3(C(=O)O)C(CCC4C5(C)CCC(O)C(C)(C)C5CCC43C)C12 (stereo not given in full),outcome,[1],inactive [at 9.29 µM]
same,outcome,[2],inactive [at 9.29 µM]
C/C1=C\CCC(C)CCO[C@@H]2O[C@H](CO[C@@H]3OC[C@H](O)[C@H](O)[C@H]3OC1=O)[C@@H](O)[C@H](O)[C@H]2O (stereo not given in full),Potency,[1],inactive
same,Potency,[2],inactive
CC1(C)CC[C@]2(C(=O)O[C@@H]3O[C@H](CO[C@@H]4O[C@H](CO)[C@@H](O)[C@H](O)[C@H]4O[C@@H]4O[C@H](CO)[C@@H](O)[C@H](O)[C@H]4O)[C@@H](O)[C@H](O[C@@H]4O[C@H](CO)[C@@H](O)[C@H](O)[C@H]4O)[C@H]3O)CC[C@]3(C)C(=CCC4[C@@]5(C)CC[C@@H](O)[C@@](C)(C(=O)O[C@@H]6O[C@H](CO)[C@@H](O)[C@H](O)[C@H]6O)C5CC[C@]43C)[C@@H]2C1 (stereo not given in full),outcome,[1],inactive [at 9.29 µM]
same,outcome,[2],inactive [at 9.29 µM]
CC(C)=C/C=C\[C@H](C)[C@H]1CC[C@]2(C)C[C@@H]3C(C)=CC(=O)C3/C(CO)=C\C[C@@H]12 (stereo not given in full),Potency,[1],inactive
same,Potency,[2],inactive
CN[C@H](CC(C)C)C(=O)N[C@H]1C(=O)N[C@@H](CC(N)=O)C(=O)N[C@H]2C(=O)N[C@H]3C(=O)N[C@H](C(=O)N[C@H](C(=O)O)c4cc(O)cc(O)c4-c4cc3ccc4O)[C@H](O[C@H]3C[C@](C)(N)[C@@H](O)[C@H](C)O3)c3ccc(c(Cl)c3)Oc3cc2cc(c3O[C@@H]2O[C@H](CO)[C@@H](O)[C@H](O)[C@H]2O[C@H]2C[C@](C)(NCc3ccc(-c4ccc(Cl)cc4)cc3)[C@@H](O)[C@H](C)O2)Oc2ccc(cc2Cl)[C@H]1O,Potency,[1],inactive
same,Potency,[2],inactive
CCn1c(=O)c(-c2ccn[nH]2)cc2c(C)nc(N)nc21,Potency,[1],3660 nM (active)
same,Potency,[2],2910 nM (active)
O=C(O)CCCCCC[C@H]1C(=O)NC(=O)N1CC[C@@H](O)C1CCCCC1,Potency,[1],inactive
same,Potency,[2],inactive
C[C@@H]1CC[C@]2(C(=O)O[C@@H]3O[C@H](CO)[C@@H](O)[C@H](O)[C@H]3O)CC[C@]3(C)C(=CCC4[C@@]5(C)C[C@@H](O)[C@H](O)[C@@](C)(C(=O)O[C@H]6[C@H](O)C[C@@]7(C)C(CC[C@]8(C)C7CC=C7[C@H]9[C@](C(=O)O[C@@H]%10O[C@H](CO)[C@@H](O)[C@H](O)[C@H]%10O)(CC[C@@H](C)[C@@]9(C)O)CC[C@]78C)[C@@]6(CO)C(=O)O)C5CC[C@]43C)[C@@H]2[C@]1(C)O (stereo not given in full),outcome,[1],inactive [at 9.29 µM]
same,"activity change, negative = cytotoxicity",[2],1.31% [at 9.29 µM]
Nc1ncnc2c1ncn2CCNCCCCCO,Potency,[1],inactive
same,Potency,[2],inactive
C=C(C(=O)O)C1CC2=C(C)CCCC2(C)C[C@@H]1O (stereo not given in full),Potency,[1],inactive
same,Potency,[2],inactive
CCCCNc1ncc2c(-c3ccc(F)cc3)nn(CC3CCC(N)CC3)c2n1 (stereo not given),Potency,[1],2000 nM (active)
same,Potency,[2],1780 nM (active)
C=C(C)C(=O)O[C@H]1C[C@@](C)(O)C(=O)CC(O)/C(C)=C\[C@H]2OC(=O)C(=C)[C@H]12 (stereo not given in full),Potency,[1],inactive
same,Potency,[2],inactive
CC(C)S(=O)(=O)N[C@H]1CCOC[C@@H]1c1ccc(-c2ccc(C#N)s2)cc1,Potency,[1],inactive
same,Potency,[2],inactive
CC1(C)CC[C@]2(C(=O)O[C@@H]3O[C@H](CO)[C@@H](O)[C@H](O)[C@H]3O)CC[C@]3(C)C(=CCC4[C@@]5(C)C[C@@H](O)[C@H](O)C(C)(C)C5[C@H](O)C[C@]43C)[C@@H]2[C@@H]1O (stereo not given in full),Potency,[1],inactive
same,Potency,[2],inactive
CC(C)=CCC/C(C)=C/CCC1(C)Oc2c(c(O)cc3c2CN(C(CCC(=O)O)C(=O)O)C3=O)CC1O (stereo not given),Potency,[1],inactive
same,Potency,[2],inactive
COc1c2c(c(CO)c3c1C(=O)OC3)OC1(C)CCC3(O)C(C)(C)OC(=O)CCC3(C)C1C2 (stereo not given),Potency,[1],inactive
same,Potency,[2],inactive
CC(=O)C1=CCC2C3CCC4CC(O[C@@H]5O[C@H](CO)[C@@H](O[C@@H]6O[C@@H](C)[C@H](O)[C@@H](O)[C@H]6O)[C@H](O)[C@H]5O[C@@H]5O[C@H](CO)[C@@H](O)[C@H](O)[C@H]5O)CCC4(C)C3CCC12C (stereo not given in full),Potency,[1],inactive
same,Potency,[2],inactive
CC1=C(C(=O)O)/C(=C\CO[C@@H]2O[C@H](CO)[C@@H](O)[C@H](O)[C@H]2O)C(OC(=O)/C=C\c2ccc(O)cc2)C1 (stereo not given in full),Potency,[1],inactive
same,Potency,[2],inactive
C=C[C@H]1[C@H](O[C@@H]2O[C@H](CO)[C@@H](O)[C@H](O)[C@H]2O)OC=C(C(=O)OC)[C@H]1CCOC(=O)c1cc(O)c(O)c(O)c1,Potency,[1],inactive
same,Potency,[2],inactive
C[C@H](NC(c1cccc(C[P+](=O)O)c1)[C@H](C)O)c1ccc(Cl)c(Cl)c1 (stereo not given in full),Potency,[1],inactive
same,Potency,[2],inactive
O=C(CC1C(=O)Nc2ccccc21)OC[C@H]1O[C@@H](OCCc2ccc(O)cc2)[C@H](O)[C@@H](O)[C@@H]1O (stereo not given in full),Potency,[1],inactive
same,Potency,[2],inactive
COc1c2c(c(C)c3c1C(=O)OC3)OC1(C)CC(O)C34OC(OC)(OC3(C)C)C(O)CC4(C)C1C2 (stereo not given),Potency,[1],inactive
same,Potency,[2],inactive
C=C1C(=O)OC2CC3(C)C(CC12)C(C)=CC(O)C3OC(C)=O (stereo not given),Potency,[1],inactive
same,Potency,[2],inactive
C[C@@H]1O[C@@H](O[C@H]2[C@H](O[C@H]3[C@H](O[C@H]4CC[C@@]5(C)C(CC[C@]6(C)C5CC=C5[C@@H]7CC(C)(C)CC[C@]7(C(=O)O[C@@H]7O[C@H](CO)[C@@H](O[C@@H]8O[C@@H](C)[C@H](O)[C@@H](O)[C@H]8O)[C@H](O)[C@H]7O)CC[C@]56C)C4(C)C)OC[C@H](O)[C@@H]3O)O[C@H](CO)[C@@H](O)[C@@H]2O)[C@H](O)[C@H](O)[C@H]1O (stereo not given in full),outcome,[1],inactive [at 9.29 µM]
same,outcome,[2],inactive [at 9.29 µM]
C=C[C@@H]1[C@H](O[C@@H]2O[C@H](CO)[C@@H](O)[C@H](O)[C@H]2O)OC=C(C(=O)O)[C@H]1CCOC(=O)/C=C/c1ccc(O)c(O)c1,Potency,[1],inactive
same,Potency,[2],inactive
COc1cc(/C=C/C=O)cc(OC)c1O[C@@H]1O[C@H](CO)[C@@H](O)[C@H](O)[C@H]1O,Potency,[1],inactive
same,Potency,[2],inactive
OC[C@H]1O[C@@H](OC[C@H]2O[C@@H](OC/C=C/c3ccccc3)[C@H](O)[C@@H](O)[C@@H]2O)[C@@H](O)[C@@H]1O,Potency,[1],inactive
same,Potency,[2],inactive
C[C@H]1CC[C@@H]2N(C1)C[C@@H]1[C@H]([C@@H](O)[C@H](O)[C@]3(O)[C@H]1C[C@@]14OC5(O)[C@@H](C[C@@H](O)[C@@H]31)[C@]4(C)CC[C@@H]5O)[C@]2(C)O,Potency,[1],inactive
same,Potency,[2],inactive
COC(=O)c1cc(OC)cc(OC)c1C(=O)c1c(OC)cc2c(c1O)C1CCCC(C)(O2)O1 (stereo not given),Potency,[1],inactive
same,Potency,[2],inactive
COC(=O)CC(O)CC(O)/C=C/c1c(C)ccc2c1C(O)CC(C)C2 (stereo not given),Potency,[1],inactive
same,Potency,[2],inactive
CC(C)=CCC(O)/C(C)=C/CO[C@@H]1O[C@H](CO)[C@@H](O)[C@H](O)[C@H]1O (stereo not given in full),Potency,[1],inactive
same,Potency,[2],inactive
C=C1CC[C@@H]2[C@@](C)(CO[C@@H]3O[C@H](CO)C(O)[C@H](O)C3O)[C@H](O)CC[C@@]2(C)[C@@H]1CC/C(C)=C/CO (stereo not given in full),outcome,[1],inactive [at 9.29 µM]
same,"activity change, negative = cytotoxicity",[2],5.95% [at 9.29 µM]
O=C(O)c1cn(C2CC2)c2cc(N3C[C@@H]4C[C@H]3CN4)c(F)cc2c1=O,Potency,[1],inactive
same,Potency,[2],inactive
Cc1cc(OCc2nc(-c3ccccc3Cl)cs2)ccc1OCC(=O)O,Potency,[1],inactive
same,Potency,[2],inactive
CC(O)(CC(=O)O)CC(=O)OCc1ccc(O[C@@H]2O[C@H](CO)[C@@H](O)[C@H](O)[C@H]2O)cc1 (stereo not given in full),Potency,[1],inactive
same,Potency,[2],inactive
CCC(O)C(C)C1CCC(C(C)C(=O)O)O1 (stereo not given),Potency,[1],inactive
same,Potency,[2],inactive
COC(=O)C1=CO[C@@H](O[C@@H]2O[C@H](CO)[C@@H](O)[C@H](O)[C@H]2O)C2C1C(=O)C[C@H]2C (stereo not given in full),Potency,[1],inactive
same,Potency,[2],inactive
